Assays:
Assay in all cases: DAPPL (digital affinity profiling via proximity ligation, sequencing); 10 mM Tris-HCl pH 7.5, 50 mM NaCl, 1 mM DTT, 4% glycerol, room temperature, 30 min; GST-TFs on glutathione beads, 16-mer random dsDNA library, 0.1% formaldehyde crosslink after washing; high values mean tight binding
Conditions in all cases: protein: recombinant; tags: N-terminal GST; dsDNA, one strand shown
[1] = target: T1, FLI1 (Homo sapiens, UniProt Q01543 1-452)
T1 sequence: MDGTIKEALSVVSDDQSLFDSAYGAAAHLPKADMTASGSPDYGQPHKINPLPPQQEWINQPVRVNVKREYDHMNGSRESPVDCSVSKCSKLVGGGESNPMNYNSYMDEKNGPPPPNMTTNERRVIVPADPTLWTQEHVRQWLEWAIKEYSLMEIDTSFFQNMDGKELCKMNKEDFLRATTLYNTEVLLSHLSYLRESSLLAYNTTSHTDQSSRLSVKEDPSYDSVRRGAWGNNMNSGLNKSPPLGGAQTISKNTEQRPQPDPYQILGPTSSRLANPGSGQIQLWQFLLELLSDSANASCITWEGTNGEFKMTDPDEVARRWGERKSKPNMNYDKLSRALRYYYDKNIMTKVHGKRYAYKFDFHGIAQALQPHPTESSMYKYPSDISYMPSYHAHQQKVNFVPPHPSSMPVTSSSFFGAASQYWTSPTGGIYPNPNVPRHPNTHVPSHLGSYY
In short: (§1)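 Human transcription factors were made in yeast as GST fusions, captured on glutathione beads and barcoded with DNA. With a tag-only sample included, the pool was incubated with 200 nmole of a random double-stranded 16-mer DNA library in Tris/NaCl/DTT/glycerol buffer at room temperature for 30 min, then crosslinked with 0.1% formaldehyde after washing, ligated by proximity, amplified and sequenced. For binding signal, each hexamer's read frequency for a factor is divided by its frequency for the tag-only sample.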

[2] = target: T2, ELK1 (Homo sapiens, UniProt P19419 1-428)
T2 sequence: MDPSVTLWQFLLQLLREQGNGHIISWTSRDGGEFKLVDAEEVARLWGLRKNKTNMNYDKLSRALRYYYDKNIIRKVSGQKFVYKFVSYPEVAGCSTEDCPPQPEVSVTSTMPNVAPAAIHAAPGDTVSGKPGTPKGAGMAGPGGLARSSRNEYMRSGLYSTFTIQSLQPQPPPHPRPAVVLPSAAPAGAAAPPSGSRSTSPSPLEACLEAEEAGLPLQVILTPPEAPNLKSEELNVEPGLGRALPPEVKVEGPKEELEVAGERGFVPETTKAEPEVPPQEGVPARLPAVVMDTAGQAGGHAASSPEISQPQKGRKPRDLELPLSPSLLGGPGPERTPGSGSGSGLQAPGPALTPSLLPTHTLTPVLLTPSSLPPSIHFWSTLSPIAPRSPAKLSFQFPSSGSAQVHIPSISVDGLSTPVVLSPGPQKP
In short: as §1

[3] = target: T3, GABPA (Homo sapiens, UniProt Q06546 1-454)
T3 sequence: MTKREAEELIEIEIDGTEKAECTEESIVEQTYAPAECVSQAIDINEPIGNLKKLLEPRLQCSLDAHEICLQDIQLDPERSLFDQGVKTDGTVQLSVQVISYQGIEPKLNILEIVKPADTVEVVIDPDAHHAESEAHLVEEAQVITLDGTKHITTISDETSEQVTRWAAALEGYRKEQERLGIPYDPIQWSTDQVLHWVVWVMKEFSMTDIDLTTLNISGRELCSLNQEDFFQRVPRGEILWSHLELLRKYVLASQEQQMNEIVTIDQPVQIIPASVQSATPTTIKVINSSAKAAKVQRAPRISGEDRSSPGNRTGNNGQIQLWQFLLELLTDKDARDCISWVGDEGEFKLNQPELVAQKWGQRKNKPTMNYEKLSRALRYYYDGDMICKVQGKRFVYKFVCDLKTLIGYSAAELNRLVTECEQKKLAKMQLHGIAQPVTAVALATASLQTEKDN
In short: as §1

[4] = target: T4, ERG (Homo sapiens, UniProt P11308 1-479)
T4 sequence: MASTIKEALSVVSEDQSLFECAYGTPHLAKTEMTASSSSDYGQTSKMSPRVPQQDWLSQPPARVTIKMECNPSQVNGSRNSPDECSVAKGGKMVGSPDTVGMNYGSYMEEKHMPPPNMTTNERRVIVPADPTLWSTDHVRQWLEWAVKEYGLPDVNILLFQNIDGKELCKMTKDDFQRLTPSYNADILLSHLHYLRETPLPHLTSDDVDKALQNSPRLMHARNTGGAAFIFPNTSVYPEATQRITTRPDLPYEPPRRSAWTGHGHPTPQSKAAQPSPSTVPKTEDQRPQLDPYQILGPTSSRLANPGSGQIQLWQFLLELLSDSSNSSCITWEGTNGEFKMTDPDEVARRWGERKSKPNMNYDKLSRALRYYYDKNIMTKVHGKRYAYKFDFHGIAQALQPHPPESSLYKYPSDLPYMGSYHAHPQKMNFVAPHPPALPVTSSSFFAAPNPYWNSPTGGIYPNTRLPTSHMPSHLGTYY
In short: as §1

[5] = target: ELF1 (Homo sapiens, UniProt P32519 1-619)
Chain of ELF1 (P32519 whole entry): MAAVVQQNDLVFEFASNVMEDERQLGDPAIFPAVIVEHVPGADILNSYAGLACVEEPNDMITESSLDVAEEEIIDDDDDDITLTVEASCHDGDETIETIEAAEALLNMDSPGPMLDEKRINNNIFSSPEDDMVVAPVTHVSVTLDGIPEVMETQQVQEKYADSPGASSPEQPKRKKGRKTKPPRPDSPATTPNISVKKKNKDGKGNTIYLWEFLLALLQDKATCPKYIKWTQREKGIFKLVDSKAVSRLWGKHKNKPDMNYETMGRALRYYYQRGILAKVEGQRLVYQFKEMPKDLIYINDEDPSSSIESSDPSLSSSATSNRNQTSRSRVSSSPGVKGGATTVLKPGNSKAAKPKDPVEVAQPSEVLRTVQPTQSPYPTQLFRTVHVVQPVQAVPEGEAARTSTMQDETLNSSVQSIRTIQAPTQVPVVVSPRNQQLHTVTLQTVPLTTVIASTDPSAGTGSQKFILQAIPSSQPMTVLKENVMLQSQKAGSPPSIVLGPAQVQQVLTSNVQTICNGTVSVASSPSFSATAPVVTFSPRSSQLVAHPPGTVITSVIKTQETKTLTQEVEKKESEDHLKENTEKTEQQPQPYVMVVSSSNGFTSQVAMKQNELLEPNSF
In short: as §1

[6] = target: T5, EHF (Homo sapiens, UniProt Q9NZC4 1-300)
T5 sequence: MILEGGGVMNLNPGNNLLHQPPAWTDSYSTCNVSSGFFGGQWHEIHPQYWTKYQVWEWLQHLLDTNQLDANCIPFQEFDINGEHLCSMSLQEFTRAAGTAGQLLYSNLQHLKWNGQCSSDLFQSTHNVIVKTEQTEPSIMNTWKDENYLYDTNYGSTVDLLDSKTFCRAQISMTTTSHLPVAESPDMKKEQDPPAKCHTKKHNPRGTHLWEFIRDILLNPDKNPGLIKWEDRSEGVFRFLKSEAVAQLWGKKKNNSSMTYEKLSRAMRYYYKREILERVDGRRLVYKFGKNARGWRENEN
In short: as §1

[7] = target: SPI1 (Homo sapiens, UniProt P17947 1-270)
In short: as §1

[8] = target: T6, ELK3 (Homo sapiens, UniProt P41970 1-407)
T6 sequence: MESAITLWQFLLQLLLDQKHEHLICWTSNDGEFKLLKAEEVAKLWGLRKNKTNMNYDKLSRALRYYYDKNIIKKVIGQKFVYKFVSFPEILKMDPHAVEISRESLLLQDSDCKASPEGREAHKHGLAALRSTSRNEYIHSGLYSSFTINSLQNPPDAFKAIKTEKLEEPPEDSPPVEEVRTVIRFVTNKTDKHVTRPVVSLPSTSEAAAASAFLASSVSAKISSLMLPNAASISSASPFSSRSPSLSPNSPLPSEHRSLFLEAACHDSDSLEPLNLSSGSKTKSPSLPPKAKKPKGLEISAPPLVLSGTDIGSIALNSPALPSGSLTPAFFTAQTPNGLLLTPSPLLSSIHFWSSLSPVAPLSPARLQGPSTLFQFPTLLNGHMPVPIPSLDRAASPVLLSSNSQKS
In short: as §1

[9] = target: T7, FEV (Homo sapiens, UniProt Q99581 1-238)
T7 sequence: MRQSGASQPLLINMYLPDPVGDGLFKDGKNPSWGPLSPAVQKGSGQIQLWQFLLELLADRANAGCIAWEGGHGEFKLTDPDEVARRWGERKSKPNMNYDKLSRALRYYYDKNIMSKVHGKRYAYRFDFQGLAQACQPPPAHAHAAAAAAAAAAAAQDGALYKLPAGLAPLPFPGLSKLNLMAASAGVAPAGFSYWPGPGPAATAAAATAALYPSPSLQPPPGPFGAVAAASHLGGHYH
In short: as §1

[10] = target: ETV5 (Homo sapiens, UniProt P41161 1-510)
Chain of ETV5 (P41161 whole entry): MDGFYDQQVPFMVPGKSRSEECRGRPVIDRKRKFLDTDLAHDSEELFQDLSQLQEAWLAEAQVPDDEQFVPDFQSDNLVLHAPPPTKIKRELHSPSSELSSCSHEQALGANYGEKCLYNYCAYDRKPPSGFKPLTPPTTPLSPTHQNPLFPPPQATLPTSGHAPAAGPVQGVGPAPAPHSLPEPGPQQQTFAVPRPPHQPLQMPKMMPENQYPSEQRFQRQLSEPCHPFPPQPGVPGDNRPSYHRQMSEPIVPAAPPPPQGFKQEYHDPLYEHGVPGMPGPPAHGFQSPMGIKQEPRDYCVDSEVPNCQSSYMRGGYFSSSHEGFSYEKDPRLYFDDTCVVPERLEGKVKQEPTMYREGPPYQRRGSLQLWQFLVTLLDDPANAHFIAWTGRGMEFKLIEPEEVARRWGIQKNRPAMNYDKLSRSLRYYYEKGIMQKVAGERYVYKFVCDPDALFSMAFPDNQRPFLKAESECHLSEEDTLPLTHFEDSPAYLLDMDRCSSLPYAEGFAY
In short: as §1

[11] = target: T8, SPIC (Homo sapiens, UniProt Q8N5J4 1-248)
T8 sequence: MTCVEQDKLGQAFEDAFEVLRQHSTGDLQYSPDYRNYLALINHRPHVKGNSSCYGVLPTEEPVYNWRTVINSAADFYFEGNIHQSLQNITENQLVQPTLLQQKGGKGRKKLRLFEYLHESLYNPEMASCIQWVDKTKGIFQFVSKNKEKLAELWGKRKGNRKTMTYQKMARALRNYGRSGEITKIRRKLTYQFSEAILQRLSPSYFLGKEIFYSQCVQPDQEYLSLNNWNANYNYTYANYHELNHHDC
In short: as §1

[12] = target: ELF4 (Homo sapiens, UniProt Q99607 1-663)
Chain of ELF4 (Q99607 whole entry): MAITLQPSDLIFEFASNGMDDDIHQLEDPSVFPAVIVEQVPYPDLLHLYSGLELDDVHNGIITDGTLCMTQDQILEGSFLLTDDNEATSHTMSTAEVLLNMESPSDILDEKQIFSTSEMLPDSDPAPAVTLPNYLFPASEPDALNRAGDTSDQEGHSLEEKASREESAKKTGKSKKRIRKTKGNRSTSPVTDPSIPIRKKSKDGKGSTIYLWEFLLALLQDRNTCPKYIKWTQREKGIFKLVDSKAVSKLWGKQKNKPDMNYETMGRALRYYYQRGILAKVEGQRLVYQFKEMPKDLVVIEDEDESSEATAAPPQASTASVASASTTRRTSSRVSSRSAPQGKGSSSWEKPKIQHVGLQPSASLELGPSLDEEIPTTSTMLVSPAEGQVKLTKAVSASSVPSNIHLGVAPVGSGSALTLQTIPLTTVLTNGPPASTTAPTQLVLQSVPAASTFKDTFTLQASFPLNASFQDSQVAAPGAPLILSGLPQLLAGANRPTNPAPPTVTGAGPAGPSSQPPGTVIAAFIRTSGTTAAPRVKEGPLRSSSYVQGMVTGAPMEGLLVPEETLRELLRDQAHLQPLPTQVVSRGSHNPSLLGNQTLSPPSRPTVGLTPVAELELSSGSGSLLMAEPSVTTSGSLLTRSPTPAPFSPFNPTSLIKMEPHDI
In short: as §1

[13] = target: T9, ELK4 (Homo sapiens, UniProt P28324-2 1-405)
T9 sequence: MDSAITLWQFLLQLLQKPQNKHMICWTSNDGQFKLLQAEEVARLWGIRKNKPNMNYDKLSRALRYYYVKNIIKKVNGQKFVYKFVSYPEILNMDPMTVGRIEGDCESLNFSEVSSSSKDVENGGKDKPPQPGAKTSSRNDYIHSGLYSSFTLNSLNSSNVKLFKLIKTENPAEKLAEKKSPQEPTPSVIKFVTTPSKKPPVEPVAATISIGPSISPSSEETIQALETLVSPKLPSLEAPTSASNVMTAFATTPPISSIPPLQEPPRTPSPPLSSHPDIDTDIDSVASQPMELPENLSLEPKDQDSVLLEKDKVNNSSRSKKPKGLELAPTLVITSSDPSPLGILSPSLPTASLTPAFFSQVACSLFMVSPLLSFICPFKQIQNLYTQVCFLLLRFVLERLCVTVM
In short: as §1

[14] = target: T10, ETV2 (Homo sapiens, UniProt O00321 1-342)
T10 sequence: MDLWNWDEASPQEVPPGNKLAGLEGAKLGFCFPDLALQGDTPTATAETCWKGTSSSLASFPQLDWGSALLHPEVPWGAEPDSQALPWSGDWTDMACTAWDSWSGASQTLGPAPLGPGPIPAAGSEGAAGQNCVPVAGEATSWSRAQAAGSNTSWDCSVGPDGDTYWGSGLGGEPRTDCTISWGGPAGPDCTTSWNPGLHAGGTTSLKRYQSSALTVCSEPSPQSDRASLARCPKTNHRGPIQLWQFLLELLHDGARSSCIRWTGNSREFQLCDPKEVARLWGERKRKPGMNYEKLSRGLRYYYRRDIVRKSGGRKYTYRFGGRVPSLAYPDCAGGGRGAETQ
In short: as §1

[15] = target: T11, ELF3 (Homo sapiens, UniProt P78545 1-371)
T11 sequence: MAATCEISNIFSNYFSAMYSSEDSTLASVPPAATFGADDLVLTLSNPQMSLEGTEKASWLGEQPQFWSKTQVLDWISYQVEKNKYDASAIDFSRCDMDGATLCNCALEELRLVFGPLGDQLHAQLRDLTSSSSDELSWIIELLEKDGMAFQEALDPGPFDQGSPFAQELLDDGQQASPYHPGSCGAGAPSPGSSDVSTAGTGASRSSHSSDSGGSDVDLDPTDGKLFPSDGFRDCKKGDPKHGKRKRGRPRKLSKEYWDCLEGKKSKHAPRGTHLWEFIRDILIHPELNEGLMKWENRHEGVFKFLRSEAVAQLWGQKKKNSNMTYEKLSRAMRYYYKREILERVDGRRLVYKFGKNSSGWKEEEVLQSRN
In short: as §1

[16] = target: ETV1 (Homo sapiens, UniProt P50549 1-477)
Chain of ETV1 (P50549 whole entry): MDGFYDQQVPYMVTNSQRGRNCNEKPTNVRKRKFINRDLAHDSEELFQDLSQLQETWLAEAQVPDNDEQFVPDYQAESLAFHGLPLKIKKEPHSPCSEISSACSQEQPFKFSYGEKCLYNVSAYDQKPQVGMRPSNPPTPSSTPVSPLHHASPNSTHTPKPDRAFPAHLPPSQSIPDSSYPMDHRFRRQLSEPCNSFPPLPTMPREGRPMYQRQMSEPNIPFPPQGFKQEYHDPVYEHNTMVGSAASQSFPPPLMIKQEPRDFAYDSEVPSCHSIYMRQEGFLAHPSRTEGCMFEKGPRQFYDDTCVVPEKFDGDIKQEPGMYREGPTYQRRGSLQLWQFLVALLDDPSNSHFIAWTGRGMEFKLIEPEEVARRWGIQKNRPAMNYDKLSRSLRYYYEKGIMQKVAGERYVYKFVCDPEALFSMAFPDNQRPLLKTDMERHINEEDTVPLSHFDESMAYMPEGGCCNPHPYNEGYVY
In short: as §1

[17] = target: SPIB (Homo sapiens, UniProt Q01892 1-262)
Chain of SPIB (Q01892 whole entry): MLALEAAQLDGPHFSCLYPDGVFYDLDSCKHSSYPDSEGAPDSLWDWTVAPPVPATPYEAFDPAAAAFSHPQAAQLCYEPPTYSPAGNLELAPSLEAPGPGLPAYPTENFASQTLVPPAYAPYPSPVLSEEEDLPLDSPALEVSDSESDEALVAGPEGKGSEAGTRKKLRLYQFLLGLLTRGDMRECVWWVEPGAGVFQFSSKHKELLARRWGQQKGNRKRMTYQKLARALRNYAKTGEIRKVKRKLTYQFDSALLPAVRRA
In short: as §1

[18] = target: CRX (Homo sapiens, UniProt O43186 1-299)
Chain of CRX (O43186 whole entry): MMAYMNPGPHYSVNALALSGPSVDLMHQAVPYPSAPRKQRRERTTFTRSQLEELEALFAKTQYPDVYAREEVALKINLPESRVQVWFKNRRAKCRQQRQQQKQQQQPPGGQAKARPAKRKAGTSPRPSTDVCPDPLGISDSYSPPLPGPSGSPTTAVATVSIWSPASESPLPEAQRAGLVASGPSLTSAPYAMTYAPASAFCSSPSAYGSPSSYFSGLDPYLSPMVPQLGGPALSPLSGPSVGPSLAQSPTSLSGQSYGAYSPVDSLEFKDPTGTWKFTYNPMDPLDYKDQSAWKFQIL
In short: as §1

Sequence | binding signal [1] | binding signal [2] | binding signal [3] | binding signal [4] | binding signal [5] | binding signal [6] | binding signal [7] | binding signal [8] | binding signal [9] | binding signal [10] | binding signal [11] | binding signal [12] | binding signal [13] | binding signal [14] | binding signal [15] | binding signal [16] | binding signal [17] | binding signal [18]
GCCCCC | 1.06 fold enrichment (6-mer frequency, TF over GST control) | 1.02 fold enrichment (6-mer frequency, TF over GST control) | 1.15 fold enrichment (6-mer frequency, TF over GST control) | 1.03 fold enrichment (6-mer frequency, TF over GST control) | 1.15 fold enrichment (6-mer frequency, TF over GST control) | 1.13 fold enrichment (6-mer frequency, TF over GST control) | 1.12 fold enrichment (6-mer frequency, TF over GST control) | 1.06 fold enrichment (6-mer frequency, TF over GST control) | 1.13 fold enrichment (6-mer frequency, TF over GST control) | 1.06 fold enrichment (6-mer frequency, TF over GST control) | 1.26 fold enrichment (6-mer frequency, TF over GST control) | 1.11 fold enrichment (6-mer frequency, TF over GST control) | 1.18 fold enrichment (6-mer frequency, TF over GST control) | 1.23 fold enrichment (6-mer frequency, TF over GST control) | 1.2 fold enrichment (6-mer frequency, TF over GST control) | 1.1 fold enrichment (6-mer frequency, TF over GST control) | – | –
CCGTAT | 1.22 fold enrichment (6-mer frequency, TF over GST control) | 1.36 fold enrichment (6-mer frequency, TF over GST control) | 1.31 fold enrichment (6-mer frequency, TF over GST control) | 1.2 fold enrichment (6-mer frequency, TF over GST control) | 1.26 fold enrichment (6-mer frequency, TF over GST control) | 1.14 fold enrichment (6-mer frequency, TF over GST control) | 1.26 fold enrichment (6-mer frequency, TF over GST control) | 1.32 fold enrichment (6-mer frequency, TF over GST control) | 1.14 fold enrichment (6-mer frequency, TF over GST control) | 1.23 fold enrichment (6-mer frequency, TF over GST control) | 1.29 fold enrichment (6-mer frequency, TF over GST control) | 1.17 fold enrichment (6-mer frequency, TF over GST control) | 1.27 fold enrichment (6-mer frequency, TF over GST control) | 1.34 fold enrichment (6-mer frequency, TF over GST control) | – | 1.19 fold enrichment (6-mer frequency, TF over GST control) | 1.31 fold enrichment (6-mer frequency, TF over GST control) | 1 fold enrichment (6-mer frequency, TF over GST control)
